Data from PubChem BioAssay (NCI).
About 79,000 compounds went through this panel and 15% of them were active in at least one assay; those are over-represented in the sample as a whole. A number with no mark means an inactive call. Active and inactive are the calls of the source. No stated cut-off is given here; in the data, active means growth inhibition above about 70%; inactive means the rest.

Assays:
[1] = NCI Yeast Anticancer Drug Screen. Data for the mec2-1 strain (AID 157); conditions: S. cerevisiae mec2-1 strain, at 50.0 µM, active compounds read high
In short: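 Test agents were screened against the mec2-1 yeast strain, with defined DNA repair or cell cycle alteration. Growth was scored as inhibition against vehicle-only controls.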

[2] = NCI Yeast Anticancer Drug Screen. Data for the sgs1 mgt1 strain (AID 161);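 further: 0% = growth of cultures given vehicle only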; conditions: S. cerevisiae sgs1 mgt1 strain, at 50.0 µM, active compounds read high
In short: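 Mutant yeast exposed to compound; growth scored against vehicle-only wells.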

[3] = NCI Yeast Anticancer Drug Screen. Data for the cln2 rad14 strain (AID 165);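 further: 0% = growth equal to vehicle treated cultures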; conditions: S. cerevisiae cln2 rad14 strain, at 50.0 µM, active compounds read high
In short: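 Growth of compound-exposed yeast (cln2 rad14 genotype) measured and expressed as inhibition relative to vehicle.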

[4] = NCI Yeast Anticancer Drug Screen. Data for the bub3 strain (AID 167); conditions: S. cerevisiae bub3 mutant strain, at 50.0 µM, active compounds read high
In short: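 Compounds were applied to a genetically altered yeast strain carrying a cell-cycle control defect. Growth inhibition was scored against vehicle-treated controls.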

[5] = NCI Yeast Anticancer Drug Screen. Data for the mlh1 rad18 strain (AID 175); conditions: S. cerevisiae mlh1 rad18 strain growth inhibition; at 50.0 µM; active compounds read high
In short: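 In this whole-cell yeast screen, a strain with altered DNA damage repair is challenged with compound, and its growth is measured against matched vehicle-treated controls.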

| SMILES | growth inhibition [1] | growth inhibition [2] | growth inhibition [3] | growth inhibition [4] | growth inhibition [5] |
| --- | --- | --- | --- | --- | --- |
| Cc1cccc(-c2c3ccccc3cc3ccccc23)c1 | 14.2% | 7.55% | -3.1% | 2.35% | 11.6% |
| CCCCCCN(CCCCCC)C(=S)N/N=C(\C)c1ccccn1 | 85.5% (active) | 83.7% (active) | 72.3% (active) | 87.6% (active) | 82.2% (active) |
| CCCCCCCCCCCCCCCC(=O)NCC(=O)NC1C(CO)OC(Nc2ncnc3nc[nH]c23)C(O)C1O (stereo not given) | 19% | 82.7% (active) | 14.7% | 76.2% (active) | -11.7% |
| CC(=O)OC1C(C)OC(OC(=O)C2CCC3C(C2)OC2(CC(OC(=O)/C=C/c4ccccc4)C(C)CO2)C32CO2)C(OC2OC(C)C(O)C(O)C2O)C1O (stereo not given) | -16.8% | 2.3% | 13.5% | 3.65% | -62.9% |
| CCN(CC)CC(C)C(O)(Cc1ccccc1)c1ccc(Cl)cc1 (stereo not given) | 17.6% | 27.9% | 33.5% | 10.1% | 17.4% |
| Clc1ccc2cc3ccccc3cc2c1 | 2.5% | -3.95% | -16.4% | 5.8% | -21% |
| CN(C)c1ccc(SSc2ccc(N(C)C)cc2)cc1 | -20.6% | 3.2% | -3.9% | 6.55% | 1.25% |
| COC(=O)C1C2OC(C(Br)C2Br)C1C(=O)O (stereo not given) | 2.2% | 7.1% | 2.2% | 9.95% | 3.8% |
| Cc1cccc(C)c1Nc1nc(C)c(C(=O)CC(=O)C(=O)Nc2c(C(C)C)cccc2C(C)C)s1 | -6.35% | 46.3% | -15.7% | -3.55% | 19.6% |
| CN1CC=C(C#CC(C)(C)O)CC1 | -17.4% | -0.65% | 4.7% | -5.9% | -25.3% |
| O=C(O)C1CCCCC1O (stereo not given) | 21.1% | -5.25% | 23.3% | 21.4% | 1.3% |
| O=C1c2ccccc2C2(Br)C(=O)c3ccccc3C12Br (stereo not given) | 99% (active) | 98.8% (active) | 98.5% (active) | 98.5% (active) | 98.9% (active) |
| CC(C)[N+](=C1O[B-](c2ccccc2)(c2ccccc2)O[B-]1(c1ccccc1)[C+]1CCCCC1)C(C)C (stereo not given) | -4.45% | 10.8% | 19.8% | 2.15% | 2.2% |
| COC1OC2COC(c3ccccc3)OC2C(O)C1N=[N+]=[N-] (stereo not given) | 0.7% | -1.35% | -19.9% | -4.4% | 7.9% |
| NNC(=O)Sc1ccccc1 | 9.65% | -12.8% | -31.9% | -12.3% | -0.45% |
| COC(=O)c1c(C(=O)Nc2ccc(Cl)cc2)c(C)n(NC(N)=O)c1C | 8.8% | 6.9% | -45.5% | 1.15% | 3.95% |
| CN(C)C(=O)c1cccc(C2CCCCC2)c1O | 1.85% | 14.6% | -81.4% | -18.6% | -14.7% |
| S=C(NCc1ccc(Cl)c(Cl)c1)Nc1ccccc1 | 99.2% (active) | 99% (active) | 98.2% (active) | 97.3% (active) | 98% (active) |
| COc1cccc(C=Nc2ccc(N(C)C)cc2)c1O.COc1cccc(C=Nc2ccc(N(C)C)cc2)c1O.[Co] | 5.55% | 14.6% | 2.9% | 8.25% | -2.3% |
| CC[n+]1nc2ccccc2c(=Nc2ccccc2[N+](=O)[O-])[n-]1 | 13.1% | 12.3% | 29.4% | 25.2% | 7.15% |
| Cc1ccccc1-c1nnc(-c2ccc3ccccc3c2)o1 | -4.25% | -4.65% | -36.5% | 1.05% | -1.05% |
| O=c1c2cccnc2[nH]c2ccc3scnc3c12 | -11.3% | -3.75% | 22.2% | -20.1% | 40.7% |
| CC(=O)OCC1OC(n2cnc3c(N)ncnc32)C(Nc2ccc([N+](=O)[O-])cc2[N+](=O)[O-])C(OC(C)=O)C1OC(C)=O (stereo not given) | 4.4% | 5.8% | 17.9% | 3.45% | 21.8% |
| OC(CNc1ccc(Cl)cc1)CN1CCOCC1 (stereo not given) | 15.2% | 14.9% | -1.05% | -3.7% | 42% |
| N#C/C(=C1\OC(N)=C(c2ccc(Cl)cc2)C1=O)c1ccc(Cl)cc1 | -8.45% | 6.8% | 18.4% | 2.15% | 9.2% |
| Cc1ccc(C(C)(C)C)c2oc(=O)cc(C)c12 | 8.75% | 12.9% | 5% | 5.05% | 19.8% |
| c1ccc(N=C2SC(c3ccccc3)CN2C23CC4CC(CC(C4)C2)C3)cc1 (stereo not given) | -6.5% | -38% | -64.5% | -1.2% | -9.8% |
